# Assays:
# [1] = biological target: Serine/threonine-protein kinase SIK1 (Homo sapiens) (UniProt P57059); conditions: at 10 µM
# [2] = biological target: SRSF protein kinase 1 (Homo sapiens) (UniProt Q96SB4); conditions: at 1 µM
# [3] = biological target: SRSF protein kinase 1 (Homo sapiens) (UniProt Q96SB4); conditions: at 10 µM
# [4] = biological target: SRSF protein kinase 2 (Homo sapiens) (UniProt P78362); conditions: at 1 µM
# [5] = biological target: SRSF protein kinase 2 (Homo sapiens) (UniProt P78362); conditions: at 10 µM
# [6] = biological target: Serine/threonine-protein kinase 33 (Homo sapiens) (UniProt Q9BYT3); conditions: at 10 µM
# [7] = biological target: Tyrosine-protein kinase SYK (Homo sapiens) (UniProt P43405); conditions: at 1 µM
# [8] = biological target: Tyrosine-protein kinase SYK (Homo sapiens) (UniProt P43405); conditions: at 10 µM
# [9] = biological target: T1, Mitogen-activated protein kinase kinase kinase 7 (Homo sapiens) (UniProt O43318); conditions: at 10 µM
# T1 sequence (whole entry): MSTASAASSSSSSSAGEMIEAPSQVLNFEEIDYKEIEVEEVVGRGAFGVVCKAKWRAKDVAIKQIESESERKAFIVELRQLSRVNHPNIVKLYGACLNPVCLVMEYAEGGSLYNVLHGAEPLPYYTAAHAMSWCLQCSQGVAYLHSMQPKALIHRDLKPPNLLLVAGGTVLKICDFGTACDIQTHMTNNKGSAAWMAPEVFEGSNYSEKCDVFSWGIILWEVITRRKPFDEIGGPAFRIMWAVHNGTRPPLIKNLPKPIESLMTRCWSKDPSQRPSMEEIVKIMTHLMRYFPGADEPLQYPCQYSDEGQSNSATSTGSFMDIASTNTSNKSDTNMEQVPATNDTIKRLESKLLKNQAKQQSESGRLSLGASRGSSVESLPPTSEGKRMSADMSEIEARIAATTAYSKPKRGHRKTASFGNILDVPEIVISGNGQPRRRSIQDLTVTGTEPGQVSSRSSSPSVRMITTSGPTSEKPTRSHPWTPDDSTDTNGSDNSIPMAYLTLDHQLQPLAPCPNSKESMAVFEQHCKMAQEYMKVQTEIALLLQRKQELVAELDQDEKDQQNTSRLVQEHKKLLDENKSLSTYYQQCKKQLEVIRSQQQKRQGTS
# [10] = biological target: T2, Serine/threonine-protein kinase TAO2 (Homo sapiens) (UniProt Q9UL54); conditions: at 1 µM
# T2 sequence (whole entry): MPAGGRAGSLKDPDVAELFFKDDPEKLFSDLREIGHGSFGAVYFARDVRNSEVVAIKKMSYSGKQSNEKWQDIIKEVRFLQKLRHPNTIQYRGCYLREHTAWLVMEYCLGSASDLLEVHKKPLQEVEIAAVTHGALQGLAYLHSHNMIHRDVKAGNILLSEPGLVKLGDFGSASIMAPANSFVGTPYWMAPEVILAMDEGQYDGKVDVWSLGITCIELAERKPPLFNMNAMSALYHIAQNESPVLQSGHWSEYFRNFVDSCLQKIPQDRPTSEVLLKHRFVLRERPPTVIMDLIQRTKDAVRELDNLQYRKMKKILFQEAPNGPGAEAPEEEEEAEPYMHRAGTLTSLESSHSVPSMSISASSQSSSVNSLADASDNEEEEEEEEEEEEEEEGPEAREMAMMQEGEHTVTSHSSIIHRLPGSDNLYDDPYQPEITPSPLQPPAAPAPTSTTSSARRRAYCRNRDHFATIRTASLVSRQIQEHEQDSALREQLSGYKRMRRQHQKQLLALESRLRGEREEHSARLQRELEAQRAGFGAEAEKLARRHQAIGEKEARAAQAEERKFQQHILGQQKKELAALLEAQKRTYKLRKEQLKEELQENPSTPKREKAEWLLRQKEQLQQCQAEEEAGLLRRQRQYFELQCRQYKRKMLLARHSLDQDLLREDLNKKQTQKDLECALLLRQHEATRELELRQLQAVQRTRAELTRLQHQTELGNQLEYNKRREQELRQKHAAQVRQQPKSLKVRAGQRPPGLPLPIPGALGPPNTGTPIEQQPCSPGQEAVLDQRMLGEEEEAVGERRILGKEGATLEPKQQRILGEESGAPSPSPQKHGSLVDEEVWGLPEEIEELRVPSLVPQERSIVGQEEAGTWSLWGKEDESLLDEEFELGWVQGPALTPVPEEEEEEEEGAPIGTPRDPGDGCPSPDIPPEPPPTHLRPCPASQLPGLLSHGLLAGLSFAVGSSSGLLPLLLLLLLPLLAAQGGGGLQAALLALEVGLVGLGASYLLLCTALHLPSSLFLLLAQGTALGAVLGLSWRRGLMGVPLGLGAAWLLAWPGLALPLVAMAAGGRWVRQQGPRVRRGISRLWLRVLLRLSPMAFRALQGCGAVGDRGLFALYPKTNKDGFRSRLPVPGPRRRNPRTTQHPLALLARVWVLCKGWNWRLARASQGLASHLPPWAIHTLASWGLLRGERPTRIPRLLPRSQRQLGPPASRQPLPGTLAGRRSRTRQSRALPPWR
# [11] = biological target: T2, Serine/threonine-protein kinase TAO2 (Homo sapiens); conditions: at 10 µM
# [12] = biological target: T3, Serine/threonine-protein kinase TAO3 (Homo sapiens) (UniProt Q9H2K8); conditions: at 1 µM
# T3 sequence (whole entry): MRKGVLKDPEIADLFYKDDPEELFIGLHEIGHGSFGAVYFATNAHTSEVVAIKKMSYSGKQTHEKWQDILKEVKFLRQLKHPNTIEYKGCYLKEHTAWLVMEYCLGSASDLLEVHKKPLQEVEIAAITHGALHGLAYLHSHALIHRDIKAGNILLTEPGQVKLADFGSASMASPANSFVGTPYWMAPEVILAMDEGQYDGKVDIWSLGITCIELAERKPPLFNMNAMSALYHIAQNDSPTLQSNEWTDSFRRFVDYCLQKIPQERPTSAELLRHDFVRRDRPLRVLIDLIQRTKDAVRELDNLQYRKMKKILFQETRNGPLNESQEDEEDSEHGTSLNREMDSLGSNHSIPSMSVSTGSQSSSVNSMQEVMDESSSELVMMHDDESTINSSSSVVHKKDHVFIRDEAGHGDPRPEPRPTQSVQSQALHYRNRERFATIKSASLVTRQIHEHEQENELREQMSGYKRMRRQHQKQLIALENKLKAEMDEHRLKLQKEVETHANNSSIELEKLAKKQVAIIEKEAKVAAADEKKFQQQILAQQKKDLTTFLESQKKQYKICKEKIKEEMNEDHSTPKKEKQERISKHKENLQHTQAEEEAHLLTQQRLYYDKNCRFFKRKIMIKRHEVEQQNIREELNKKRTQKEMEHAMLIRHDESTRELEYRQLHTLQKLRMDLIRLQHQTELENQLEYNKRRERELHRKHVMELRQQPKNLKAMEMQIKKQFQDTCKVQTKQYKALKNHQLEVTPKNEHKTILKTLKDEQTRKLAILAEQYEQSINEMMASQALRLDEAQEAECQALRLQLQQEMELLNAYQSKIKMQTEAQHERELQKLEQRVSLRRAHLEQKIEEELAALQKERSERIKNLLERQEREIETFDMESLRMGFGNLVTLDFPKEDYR
# [13] = biological target: T3, Serine/threonine-protein kinase TAO3 (Homo sapiens); conditions: at 10 µM
# [14] = biological target: T4, Serine/threonine-protein kinase TBK1 (Homo sapiens) (UniProt Q9UHD2); conditions: at 1 µM
# T4 sequence (whole entry): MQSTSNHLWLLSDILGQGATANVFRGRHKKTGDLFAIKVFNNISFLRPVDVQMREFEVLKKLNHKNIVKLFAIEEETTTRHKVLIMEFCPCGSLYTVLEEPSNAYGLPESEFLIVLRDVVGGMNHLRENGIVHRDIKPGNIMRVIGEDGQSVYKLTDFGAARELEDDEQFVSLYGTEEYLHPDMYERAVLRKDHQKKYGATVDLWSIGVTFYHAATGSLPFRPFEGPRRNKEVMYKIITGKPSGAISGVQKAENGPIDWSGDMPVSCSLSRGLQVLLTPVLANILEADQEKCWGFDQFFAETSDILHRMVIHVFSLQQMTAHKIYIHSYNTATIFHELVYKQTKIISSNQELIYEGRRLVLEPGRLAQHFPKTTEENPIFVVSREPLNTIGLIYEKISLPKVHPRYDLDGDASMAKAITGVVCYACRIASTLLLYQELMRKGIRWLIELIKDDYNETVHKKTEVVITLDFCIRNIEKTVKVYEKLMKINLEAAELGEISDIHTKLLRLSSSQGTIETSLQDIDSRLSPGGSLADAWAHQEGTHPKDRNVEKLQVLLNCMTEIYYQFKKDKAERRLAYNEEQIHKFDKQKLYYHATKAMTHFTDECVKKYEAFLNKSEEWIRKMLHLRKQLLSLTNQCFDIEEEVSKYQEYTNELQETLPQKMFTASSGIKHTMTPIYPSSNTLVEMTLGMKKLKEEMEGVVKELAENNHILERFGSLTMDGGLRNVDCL
# [15] = biological target: Serine/threonine-protein kinase 33 (Homo sapiens) (UniProt Q9BYT3); conditions: at 1 µM
# [16] = biological target: Serine/threonine-protein kinase PLK2 (Homo sapiens) (UniProt Q9NYY3); conditions: at 1 µM
# [17] = biological target: Serine/threonine-protein kinase PLK2 (Homo sapiens) (UniProt Q9NYY3); conditions: at 10 µM
# [18] = biological target: T1, Mitogen-activated protein kinase kinase kinase 7 (Homo sapiens); conditions: at 1 µM
# [19] = biological target: T5, Serine/threonine-protein kinase TAO1 (Homo sapiens) (UniProt Q7L7X3); conditions: at 1 µM
# T5 sequence (whole entry): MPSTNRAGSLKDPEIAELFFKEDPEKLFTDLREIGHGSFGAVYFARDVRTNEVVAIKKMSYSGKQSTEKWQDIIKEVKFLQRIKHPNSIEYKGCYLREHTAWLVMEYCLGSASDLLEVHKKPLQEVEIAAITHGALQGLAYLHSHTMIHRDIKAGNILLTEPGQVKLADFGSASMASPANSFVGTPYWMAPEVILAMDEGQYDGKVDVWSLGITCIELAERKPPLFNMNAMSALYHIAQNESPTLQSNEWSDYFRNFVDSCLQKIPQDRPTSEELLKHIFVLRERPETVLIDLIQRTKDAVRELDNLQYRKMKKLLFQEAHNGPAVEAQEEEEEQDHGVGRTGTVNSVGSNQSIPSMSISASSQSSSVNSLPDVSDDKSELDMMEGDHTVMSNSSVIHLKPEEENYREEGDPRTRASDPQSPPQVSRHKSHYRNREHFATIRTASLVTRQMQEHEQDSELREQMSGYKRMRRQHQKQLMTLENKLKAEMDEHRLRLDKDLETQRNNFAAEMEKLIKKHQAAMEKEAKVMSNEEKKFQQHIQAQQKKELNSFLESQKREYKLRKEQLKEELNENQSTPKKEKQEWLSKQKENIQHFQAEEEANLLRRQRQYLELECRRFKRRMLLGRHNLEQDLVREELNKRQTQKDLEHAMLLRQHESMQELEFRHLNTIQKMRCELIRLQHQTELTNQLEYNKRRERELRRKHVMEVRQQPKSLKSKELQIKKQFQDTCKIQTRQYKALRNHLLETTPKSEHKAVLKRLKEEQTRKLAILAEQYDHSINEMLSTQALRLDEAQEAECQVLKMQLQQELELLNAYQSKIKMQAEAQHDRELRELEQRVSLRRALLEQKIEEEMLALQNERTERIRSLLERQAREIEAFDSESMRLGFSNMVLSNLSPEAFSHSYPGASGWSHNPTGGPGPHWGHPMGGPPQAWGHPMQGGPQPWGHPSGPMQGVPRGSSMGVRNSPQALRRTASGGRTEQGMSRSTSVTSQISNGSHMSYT
# [20] = biological target: T5, Serine/threonine-protein kinase TAO1 (Homo sapiens); conditions: at 10 µM
# Sequence of Serine/threonine-protein kinase PLK2 (Homo sapiens) (Q9NYY3 whole entry, looked up): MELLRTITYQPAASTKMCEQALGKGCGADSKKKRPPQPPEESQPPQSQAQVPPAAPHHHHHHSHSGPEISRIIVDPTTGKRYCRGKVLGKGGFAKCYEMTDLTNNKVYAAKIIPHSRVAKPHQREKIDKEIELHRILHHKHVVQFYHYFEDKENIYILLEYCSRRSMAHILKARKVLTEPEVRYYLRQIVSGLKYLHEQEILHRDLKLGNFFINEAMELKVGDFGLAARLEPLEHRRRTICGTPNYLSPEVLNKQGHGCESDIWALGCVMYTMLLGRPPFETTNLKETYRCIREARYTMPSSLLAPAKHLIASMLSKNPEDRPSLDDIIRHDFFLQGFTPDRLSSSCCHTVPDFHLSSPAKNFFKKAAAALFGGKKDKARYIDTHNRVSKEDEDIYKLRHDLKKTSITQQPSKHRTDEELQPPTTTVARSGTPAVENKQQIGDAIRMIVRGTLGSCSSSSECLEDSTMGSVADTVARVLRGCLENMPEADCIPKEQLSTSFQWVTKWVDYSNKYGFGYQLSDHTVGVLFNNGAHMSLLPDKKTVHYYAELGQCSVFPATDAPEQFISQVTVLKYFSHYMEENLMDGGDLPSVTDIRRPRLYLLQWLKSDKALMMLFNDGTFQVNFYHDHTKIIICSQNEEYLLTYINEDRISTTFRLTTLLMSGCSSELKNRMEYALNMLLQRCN
# Sequence of Serine/threonine-protein kinase SIK1 (Homo sapiens) (P57059 whole entry): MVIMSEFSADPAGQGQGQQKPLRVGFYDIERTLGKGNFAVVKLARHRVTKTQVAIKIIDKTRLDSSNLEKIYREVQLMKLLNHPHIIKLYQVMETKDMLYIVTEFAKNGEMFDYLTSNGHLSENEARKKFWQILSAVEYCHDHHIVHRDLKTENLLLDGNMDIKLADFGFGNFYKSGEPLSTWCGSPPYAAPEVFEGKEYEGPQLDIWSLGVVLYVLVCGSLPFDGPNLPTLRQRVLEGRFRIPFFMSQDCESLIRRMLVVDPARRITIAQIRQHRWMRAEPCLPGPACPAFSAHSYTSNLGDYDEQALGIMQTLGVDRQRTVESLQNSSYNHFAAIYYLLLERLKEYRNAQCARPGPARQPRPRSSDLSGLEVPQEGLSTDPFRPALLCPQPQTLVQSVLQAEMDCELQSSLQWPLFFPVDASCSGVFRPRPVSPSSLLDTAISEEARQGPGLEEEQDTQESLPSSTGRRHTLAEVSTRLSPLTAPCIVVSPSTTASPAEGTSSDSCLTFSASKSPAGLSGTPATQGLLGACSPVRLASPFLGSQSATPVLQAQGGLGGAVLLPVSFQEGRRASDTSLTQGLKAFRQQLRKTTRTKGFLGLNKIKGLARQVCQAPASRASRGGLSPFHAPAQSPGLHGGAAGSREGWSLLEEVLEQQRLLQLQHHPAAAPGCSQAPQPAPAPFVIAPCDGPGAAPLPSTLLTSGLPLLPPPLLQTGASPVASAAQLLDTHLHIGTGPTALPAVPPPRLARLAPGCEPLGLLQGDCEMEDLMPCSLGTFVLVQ
# Sequence of Serine/threonine-protein kinase 33 (Homo sapiens) (Q9BYT3 whole entry, looked up): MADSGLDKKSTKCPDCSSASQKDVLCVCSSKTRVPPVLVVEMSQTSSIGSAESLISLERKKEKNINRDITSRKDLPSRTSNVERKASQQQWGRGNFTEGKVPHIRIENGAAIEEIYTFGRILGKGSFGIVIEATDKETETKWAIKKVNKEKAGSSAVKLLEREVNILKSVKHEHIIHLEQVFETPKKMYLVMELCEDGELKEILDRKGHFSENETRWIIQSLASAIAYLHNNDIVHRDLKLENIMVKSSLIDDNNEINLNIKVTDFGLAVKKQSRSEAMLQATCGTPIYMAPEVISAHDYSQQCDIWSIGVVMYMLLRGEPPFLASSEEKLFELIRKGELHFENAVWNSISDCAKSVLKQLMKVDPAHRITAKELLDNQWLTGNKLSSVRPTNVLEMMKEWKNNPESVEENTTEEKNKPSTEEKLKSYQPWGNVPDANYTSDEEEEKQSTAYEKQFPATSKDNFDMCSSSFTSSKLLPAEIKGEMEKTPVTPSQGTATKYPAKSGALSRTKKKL
# Sequence of SRSF protein kinase 1 (Homo sapiens) (Q96SB4 whole entry): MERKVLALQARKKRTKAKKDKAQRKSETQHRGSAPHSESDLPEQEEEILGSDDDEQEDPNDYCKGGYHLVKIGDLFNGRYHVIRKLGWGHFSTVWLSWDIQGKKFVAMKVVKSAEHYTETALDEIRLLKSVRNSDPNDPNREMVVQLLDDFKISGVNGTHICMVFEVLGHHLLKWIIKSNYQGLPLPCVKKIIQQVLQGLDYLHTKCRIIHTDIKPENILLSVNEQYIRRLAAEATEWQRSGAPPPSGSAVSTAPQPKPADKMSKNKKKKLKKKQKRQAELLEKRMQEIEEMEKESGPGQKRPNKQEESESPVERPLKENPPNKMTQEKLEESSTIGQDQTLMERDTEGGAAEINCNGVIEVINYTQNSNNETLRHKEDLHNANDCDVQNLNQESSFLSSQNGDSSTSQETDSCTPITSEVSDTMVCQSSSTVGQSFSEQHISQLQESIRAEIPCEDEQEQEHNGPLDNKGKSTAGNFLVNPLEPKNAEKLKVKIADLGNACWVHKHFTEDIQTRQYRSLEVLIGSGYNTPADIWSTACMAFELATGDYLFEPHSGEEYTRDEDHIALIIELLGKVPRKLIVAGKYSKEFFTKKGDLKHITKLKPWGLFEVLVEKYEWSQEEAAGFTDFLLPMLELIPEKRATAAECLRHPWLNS
# Sequence of SRSF protein kinase 2 (Homo sapiens) (P78362 whole entry, looked up): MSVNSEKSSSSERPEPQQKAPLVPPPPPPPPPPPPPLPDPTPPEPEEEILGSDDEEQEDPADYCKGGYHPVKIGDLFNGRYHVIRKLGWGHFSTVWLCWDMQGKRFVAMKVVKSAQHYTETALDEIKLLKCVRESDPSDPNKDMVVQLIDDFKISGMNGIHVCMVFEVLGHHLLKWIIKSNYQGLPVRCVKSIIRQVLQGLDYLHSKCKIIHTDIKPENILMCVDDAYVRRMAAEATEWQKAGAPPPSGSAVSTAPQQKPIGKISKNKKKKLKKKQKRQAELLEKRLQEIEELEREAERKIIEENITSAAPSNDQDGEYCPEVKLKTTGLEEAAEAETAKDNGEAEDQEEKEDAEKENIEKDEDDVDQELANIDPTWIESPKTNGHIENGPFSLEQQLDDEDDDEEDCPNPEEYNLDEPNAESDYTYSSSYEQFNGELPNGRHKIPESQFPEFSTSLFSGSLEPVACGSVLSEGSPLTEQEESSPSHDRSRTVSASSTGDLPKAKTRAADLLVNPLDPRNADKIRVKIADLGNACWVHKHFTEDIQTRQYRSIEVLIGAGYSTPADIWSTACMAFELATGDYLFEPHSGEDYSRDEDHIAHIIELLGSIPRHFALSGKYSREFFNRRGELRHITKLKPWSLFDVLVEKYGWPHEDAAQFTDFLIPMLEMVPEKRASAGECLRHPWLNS
SMILES,residual activity [1] [%],residual activity [2] [%],residual activity [3] [%],residual activity [4] [%],residual activity [5] [%],residual activity [6] [%],residual activity [7] [%],residual activity [8] [%],residual activity [9] [%],residual activity [10] [%],residual activity [11] [%],residual activity [12] [%],residual activity [13] [%],residual activity [14] [%],residual activity [15] [%],residual activity [16] [%],residual activity [17] [%],residual activity [18] [%],residual activity [19] [%],residual activity [20] [%]
O=C1NC(=O)C(c2c[nH]c3ccccc23)=C1c1c[nH]c2ccccc12,7,63,6,74,22,71,120,82,75,82,35,69,26,70,,,,,,
O=c1cc(N2CCOCC2)oc2c1ccc1ccccc12,93,99,93,97,97,101,,94,90,98,96,98,95,77,93,98,85,93,102,87
O=c1cc(N2CCNCC2)oc2c(-c3ccccc3)cccc12,8,99,85,91,93,93,,92,83,105,96,98,92,72,98,99,95,95,,85
COc1cc2c(cc1OC)-c1n[nH]c(Nc3cccc(F)c3)c1C2,5,,105,,,,117,76,,,78,,,52,,,,,,61
CC(C)(C)c1nc2c3ccc(F)cc3c3c(=O)[nH]ccc3c2[nH]1,42,99,,,73,24,,,62,,,68,73,15,34,49,44,44,56,24
CN([C@@H](Cc1ccc(OS(=O)(=O)c2cccc3cnccc23)cc1)C(=O)N1CCN(c2ccccc2)CC1)S(=O)(=O)c1cccc2cnccc12,124,,86,,,,,,98,,,,,,,100,99,99,,
O=C(Nc1nc2ccccc2n1CCN1CCOCC1)c1cccc([N+](=O)[O-])c1,73,,,79,74,88,123,84,74,,,,,73,83,,,78,,

# From ChEMBL document CHEMBL2218924, “A broad activity screen in support of a chemogenomic map for kinase signalling research and drug discovery” (Biochem J, 2013)
